From PubChem BioAssay AID1963322 (National Center for Advancing Translational Sciences (NCATS), 2024)
Results filed as inconclusive are left out. The source made the active and inactive calls. Calls follow the shape of the full dose curve.

Each molecule was assayed against cAMP-dependent protein kinase catalytic subunit alpha (Homo sapiens) (UniProt P17612) (assay: Protein Kinase A (PKA-HiBiT) SDR gain of signal screen). Conditions: PKA-HiBiT structural dynamics response (SDR), luminescence gain of signal; series mostly up to 32.9 µM; activity change, positive = signal gain: at the top concentration.
Description: National Center for Advancing Translational Sciences (NCATS),
National Institute of Health (NIH), Maryland
Discovery and optimization of novel protein-binding ligands underlies many of the methods and applications of biology, drug discovery, clinical diagnostics, and environmental toxicology. Assays for detecting the interaction of, for example, a molecule with a macromolecular target also referred to here as the target of interest (TOI) is dependent on a compatible output technology. Depending on the nature and knowledge surrounding the TOI, whether a receptor, enzyme, regulatory subunit or scaffold, or a sequence-defined nucleic acid folded into a complex tertiary structure, assay strategies can vary widely.
Here we exploit ligand-biased changes in the structural dynamics of the target protein to control reporter alpha complementation allowing a non-competitive, non-functional, non-separation measure of ligand-target interaction.
Using a chemical library of >1,200 compounds enriched for scaffolds known to be associated with the inhibition of firefly luciferase (FLuc) activity (PubChem AIDs 2309) we first illustrate and compare the Structural Dynamics Response (SDR) assay vs. the standard functional FLuc enzyme assay (2). Secondly, we show the specificity and sensitivity of the SDR for the Abelson tyrosine kinase (ABL1) compared to the serine/threonine protein kinase A, using an enriched chemical library of 128 compounds selected, in part, for activity annotated with ABL1 kinase activity using the Pharos database (3).
(1) A. S. Dixon et al., NanoLuc Complementation Reporter Optimized for Accurate Measurement of Protein Interactions in Cells. ACS Chem Biol 11, 400-408 (2016).
Chemistry & Biology, 19, 1060 - 1072 (2012).
(3) K. J. Kelleher et al., Pharos 2023: an integrated resource for the understudied human proteome. Nucleic Acids Res 51, D1405-D1416 (2023).
PROTOCOL TABLE (as described by Inglese J, Shamu CE and Guy RK. 2007)
SEQUENCE No. (e.g., 1, 2, 3, etc.); […] (e.g., C. elegans, Compounds, Incubation, Read, etc.); VALUE and DESCRIPTION.
1. Reagent. Dispense 4 uL PKA-N-HiBiT enzyme per well at a final enzyme concentration of 10 nM in buffer into columns 2-48 of four replicate Greiner 1536-well white,solid bottom high base, medium plates per assay. Dispense respective buffer without enzyme at 4 uL/well in column 1 of assay plates using BioRaptr 2.
2. Compounds. Library compounds added at 23 nL/well by pin transfer. DMSO neutral control and H-89 positive control added at 25 nL/well, transfer by Mosquito dispenser.
3. Incubation. Incubate enzyme and compounds at room temperature for 30 min, protect from light.
4. Reagent. (SDR assay) Add 3 uL/well of Nano-Glo HiBiT reagent (Promega) to assay plates.
5. Incubation. (SDR assay) Incubate enzyme solution HiBiT reagent at room temperature for 10 min, protected from light.
6. Detector. (SDR assay) Luminescence measured using CCD-based camera (ViewLux) with settings as follows: Exposure, 1 sec; Gain, High; Speed, Slow; Binning, 2X.
For `Cc1[nH]nc2ccc(-c3cncc(OC[C@@H](N)Cc4c[nH]c5ccccc45)c3)cc12`, the Potency was 197 nM (active).
For `O=C(NCCCNc1nc(Nc2ccc(N3CCOCC3)cc2)ncc1C1CC1)C1CCC1`, the “activity change, positive = signal gain” value was -1.76% (inactive).
In the case of `N#Cc1cn([C@@H]2O[C@H](CO)[C@H](O)[C@@H]2O)c2ncnc(N)c12`, the “activity change, positive = signal gain” value is reported as 0.291% (inactive).
In the case of `CCNC(=O)C[C@@H]1N=C(c2ccc(Cl)cc2)c2cc(OC)ccc2-n2c(C)nnc21`, the “activity change, positive = signal gain” value is reported as 4.6% (inactive).
In the case of `O=[N+]([O-])O[C@H]1CO[C@H]2[C@@H]1OC[C@H]2O[N+](=O)[O-]`, the “activity change, positive = signal gain” value is reported as 4.6% (inactive).
`C/C(O)=C(\C#N)C(=O)Nc1cc(Br)ccc1Br` was tested, and the “activity change, positive = signal gain” value was -82.4% (inactive).
